# Experimental data reported in PubChem BioAssay (NCATS).
# Where “and” joins values, the source holds several entries; their conditions need not be identical. Equal values may be shown once. Inconclusive results are not listed. Where a call stands in place of a potency, no number is given. A structure can be active in one record and inactive in another. Calls of active or inactive are those of the source. Unless noted, the call rests on the fitted dose curve; in most records, active means well fitted curve in the direction sought with a large enough effect; inconclusive means small, poorly fitted or top-dose-only effect, or another doubt; inactive means no such curve, though single readings can be large; an effect the other way counts as inactive or inconclusive.
# Key:
# [1] = target: Calcium and integrin-binding protein 1 (Homo sapiens) (UniProt Q99828); assay: Primary qHTS for Identification of Calcium Integrin Binding Protein 1 (CIB1) Competitor (AID 1508620);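 further: GST tagged CIB1 binding a fluorescein labelled alphaIIb integrin peptide tracer; top concentration of the series differs between compounds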
# Method in brief: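 Fluorescence polarization competition: CIB1-GST (1 uM final) preincubated with compound 15 min at room temperature, then FITC-labeled alphaIIb peptide (100 nM final) added for another 15 min. Polarization read at Ex 480/Em 540.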
# [2] = target: Protein phosphatase 1D (Homo sapiens) (UniProt O15297); assay: Rhodamine-PBP qHTS Assay for Modulators of WT P53-Induced Phosphatase 1 (WIP1) (AID 1347425)
# Method in brief: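 5 nM WIP1 + 10 uM Rh-PBP, 50 mM Tris pH 7.5, 30 mM MgCl2, 1 mM TCEP, 0.1 mM EGTA, BSA; cpds pinned, 1 hr RT; + 10 uM phosphopeptide; fluorescence 1-min reads x 11 min; delta = f1 - f0.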
# [3] = Primary qHTS for small molecule stabilizers of the endoplasmic reticulum resident proteome: Secreted ER Calcium Modulated Protein (SERCaMP) assay (AID 1508630)
# Method in brief: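 GLuc-SERCaMP-expressing SH-SY5Y cells, pretreated 16 h with compound, are challenged with thapsigargin to empty ER calcium stores; after 4 h, coelenterazine is added directly to the medium and luminescence is imaged.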
# [4] = target: Cytochrome P450 2D6 (Homo sapiens) (UniProt P10635); assay: Cytochrome P450 family 2 subfamily D member 6 (CYP2D6) small molecule antagonists: luciferase biochemical (cell-free) qHTS assay (AID 1645840; active means well fitted curve in the direction sought with a large enough effect in the repeat runs; an effect the other way counts as inactive or inconclusive; further: nearly all actives have a fitted effect of over 55% in size; further: potency means the concentration at half of the fitted maximal effect)
# Method in brief: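 P450-Glo luminescent screen: recombinant CYP2D6 enzyme–proluciferin substrate mix preincubated with compound 10 min at room temperature, then NADPH regeneration added for 1 h at room temperature. Detection reagent added for 20 min; luciferin light read as relative luminescence units.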
# [5] = target: Cytochrome P450 2C9 (Homo sapiens) (UniProt P11712); assay: Cytochrome P450 family 2 subfamily C member 9 (CYP2C9) small molecule antagonists: luciferase biochemical (cell-free) qHTS assay (AID 1645842; active means well fitted curve in the direction sought with a large enough effect in the repeat runs; an effect the other way counts as inactive or inconclusive; further: nearly all actives have a fitted effect of over 55% in size; further: potency means the concentration at half of the fitted maximal effect)
# Method in brief: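 Luminescence, after 20 min with luciferin detection reagent, reflected CYP2C9 turnover during a 1 h NADPH-driven reaction at 37C. Enzyme-substrate mix contained 0.4% bovine serum albumin and was preincubated with compound 10 min at room temperature.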
# [6] = Primary qHTS for inhibitors of nuclear receptor binding SET domain protein 2 (NSD2) in an isogenic RCH-ACV NSD2 p.E1099K mutant (9B) (AID 1645876); further: nearly all actives have a fitted effect of over 70% in size; further: potency means the concentration at half of the fitted maximal effect
# [7] = Primary qHTS for inhibitors of nuclear receptor binding SET domain protein 2 (NSD2) in an RCH-ACV wild type WT cells (2C) (AID 1645877); further: nearly all actives have a fitted effect of over 70% in size; further: potency means the concentration at half of the fitted maximal effect
# [8] = Counterscreen qHTS for small molecule stabilizers of the endoplasmic reticulum resident proteome: GLuc-NoTag assay (AID 1508627);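 further: SH-SY5Y cells given compound then 100 nM thapsigargin to empty ER calcium; series mostly up to about 76 µM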
# Method in brief: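 SH-SY5Y cells stably expressing constitutively secreted GLuc (no SERCaMP tag) were pre-incubated 5 h, treated with compound for 19 h, then 100 nM thapsigargin for 4 h at 37C; medium GLuc read by coelenterazine luminescence.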
# [9] = target: N-terminal Xaa-Pro-Lys N-methyltransferase 1 (Homo sapiens) (UniProt Q9BV86); assay: Confirmatory qHTS for Inhibitors of N-terminal methyltransferase 1 (NTMT1): MTaseGlo Assay (AID 1645874); further: potency means the concentration at half of the fitted maximal effect; nearly all actives have a fitted effect of over 65% in size
# Method in brief: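 Preincubation of NTMT1 (125 nM) plus SAM (100 uM) with test compounds lasted 15 min; methylation of 1 uM SPKRIA then proceeded 30 min in the dark at room temperature. Luciferase signal reported SAH produced.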
# [10] = target: Single-stranded DNA cytosine deaminase (Homo sapiens) (UniProt Q9GZX7); assay: Validation qHTS assay for inhibitors of Activation Induced Cytidine Deaminase (AID): AID signal (AID 1347429); further: potency means the concentration at half of the fitted maximal effect
# Method in brief: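 In this coupled qHTS, AID deaminates a FRET-labelled ssDNA substrate in the presence of UDG over 4 hr at room temperature. Compounds span up to 114 uM final.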
# [11] = target: Calcium and integrin-binding protein 1 (Homo sapiens) (UniProt Q99828); assay: Validation qHTS for Identification of Calcium Integrin Binding protein 1 (CIB1) Competitor (AID 1508618)
# Method in brief: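 Displacement of FITC-alphaIIb peptide (100 nM) from CIB1-GST (1 uM) is monitored by polarization in quantitative HTS format; buffer carries 5 mM CaCl2 and 125 mM NaCl at pH 7.4, incubations are at room temperature.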
# [12] = target: Papain (Carica papaya) (UniProt P00784); assay: Primary qHTS assay for inhibitors of the protease papain (AID 1645873);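 further: papain turnover of Z-FR-AMC read as the AMC fluorescence gain over 10 min; series mostly up to about 50 µM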
# [13] = target: Rap guanine nucleotide exchange factor 3 (Homo sapiens) (UniProt O95398); assay: Confirmatory qHTS for antagonist of cAMP-regulated guanine nucleotide exchange factor 3 (EPAC1) (AID 1645880); further: nearly all actives have a fitted effect of over 55% in size
# Method in brief: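 Nucleotide exchange uses 100 nM EPAC1, 250 nM RAP1B-BODIPY-GDP and 50 uM GDP, with compounds in a concentration-titration series. After 5 min at room temperature, fluorescence (480 nm ex/540 nm em) is read every 5 min for 30 min. Data are normalized to control ATA and DMSO.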
# [14] = Validation qHTS assay for inhibitors of Activation Induced Cytidine Deaminase (AID): UDG Counterscreen signal (AID 1347427)
# Method in brief: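 Counterscreen read of UDG activity (2 U/mL, 4/3x) in the FRET deamination format with AID (1 uM, 4/3x), DJC20/DJC23 substrates (250 nM, 4x), 4 h at room temperature. NaOH stop, fluorescence at 560 ex/665 em.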
# [15] = Primary qHTS for inhibitors of La Crosse Virus (LACV) - induced cell death in SH-SY5Y cells (AID 1508616);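 further: top concentration of the series differs between compounds; higher means more rescue of cells from virus-induced death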
# Method in brief: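 Readout was luminescence from ATPLite 1step added after a 6-day LACV infection (0.01 MOI) of SH-SY5Y cells that had received pin-transferred compound 24 hr after seeding.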
# [16] = A High-Content qHTS Against Drug Library for the Identification of Small Molecules that Inhibit DYT1 Early Onset Primary Dystonia-Associated Cell Pathology (AID 1645839; calls by dose curve; further: potency means the concentration at half of the fitted maximal effect)
# Method in brief: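 Readout: %pathology, the punctate EGFP-TorsinA distribution from imaging, as the primary channel and cell count as the toxicity counterscreen. HEK293 Flp-In cells expressing delE TorsinA were induced with tetracycline and treated with compound for 48 h.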
# [17] = target: Calcium and integrin-binding protein 1 (Homo sapiens) (UniProt Q99828); assay: Confirmatory qHTS for Identification of Calcium Integrin Binding Protein 1 (CIB1) Competitor (AID 1508617); further: potency means the concentration at half of the fitted maximal effect; nearly all actives have a fitted effect of over 65% in size
# Method in brief: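 Confirmatory qHTS measures displacement of a FITC-alphaIIb peptide (100 nM) from CIB1-GST (1 uM) by fluorescence polarization. Calcium-containing HEPES buffer, pH 7.4; two 15 min room-temperature incubations.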
# [18] = Confirmatory qHTS for small molecule stabilizers of the endoplasmic reticulum resident proteome: Secreted ER Calcium Modulated Protein (SERCaMP) assay (AID 1508628); further: nearly all actives have a fitted effect of over 40% in size; further: potency means the concentration at half of the fitted maximal effect
# Method in brief: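 We seeded SH-SY5Y-GLuc-SERCaMP cells, added compounds (three concentrations in the primary run, eleven up to 76.6 uM in confirmation), incubated 16 h, depleted ER calcium with thapsigargin, and read luciferase 4 h later.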
# Sequence of Protein phosphatase 1D (Homo sapiens) (O15297 whole entry, looked up): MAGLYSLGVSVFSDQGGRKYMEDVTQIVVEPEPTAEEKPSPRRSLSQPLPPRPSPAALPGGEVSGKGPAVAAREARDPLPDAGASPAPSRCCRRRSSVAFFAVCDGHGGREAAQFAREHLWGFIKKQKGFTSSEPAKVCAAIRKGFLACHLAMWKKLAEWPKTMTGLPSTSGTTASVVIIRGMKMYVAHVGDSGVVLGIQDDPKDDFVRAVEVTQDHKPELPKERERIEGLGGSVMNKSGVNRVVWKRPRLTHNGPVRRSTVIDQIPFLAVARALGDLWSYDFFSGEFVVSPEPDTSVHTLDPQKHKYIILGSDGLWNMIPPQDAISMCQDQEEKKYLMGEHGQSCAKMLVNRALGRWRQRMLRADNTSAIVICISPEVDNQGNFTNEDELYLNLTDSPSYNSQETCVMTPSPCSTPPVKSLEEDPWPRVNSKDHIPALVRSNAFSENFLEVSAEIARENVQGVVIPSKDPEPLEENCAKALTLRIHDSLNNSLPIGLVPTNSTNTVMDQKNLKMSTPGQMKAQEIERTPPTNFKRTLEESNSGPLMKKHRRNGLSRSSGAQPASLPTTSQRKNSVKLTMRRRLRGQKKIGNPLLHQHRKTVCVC
# Sequence of Cytochrome P450 2C9 (Homo sapiens) (P11712 whole entry, looked up): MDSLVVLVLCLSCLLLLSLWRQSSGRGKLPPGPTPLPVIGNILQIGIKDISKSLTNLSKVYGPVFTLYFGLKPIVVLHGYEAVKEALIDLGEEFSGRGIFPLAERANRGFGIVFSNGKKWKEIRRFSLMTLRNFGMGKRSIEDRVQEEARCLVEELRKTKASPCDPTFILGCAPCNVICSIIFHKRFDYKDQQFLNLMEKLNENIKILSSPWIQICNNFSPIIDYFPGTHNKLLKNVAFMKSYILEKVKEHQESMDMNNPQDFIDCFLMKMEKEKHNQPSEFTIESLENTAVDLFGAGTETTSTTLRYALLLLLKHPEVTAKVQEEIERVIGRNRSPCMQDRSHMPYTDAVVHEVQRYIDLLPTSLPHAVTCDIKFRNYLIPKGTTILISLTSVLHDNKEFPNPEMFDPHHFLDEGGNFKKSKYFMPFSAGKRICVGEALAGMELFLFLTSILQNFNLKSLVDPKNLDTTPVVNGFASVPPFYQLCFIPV
# Sequence of Cytochrome P450 2D6 (Homo sapiens) (P10635 whole entry, looked up): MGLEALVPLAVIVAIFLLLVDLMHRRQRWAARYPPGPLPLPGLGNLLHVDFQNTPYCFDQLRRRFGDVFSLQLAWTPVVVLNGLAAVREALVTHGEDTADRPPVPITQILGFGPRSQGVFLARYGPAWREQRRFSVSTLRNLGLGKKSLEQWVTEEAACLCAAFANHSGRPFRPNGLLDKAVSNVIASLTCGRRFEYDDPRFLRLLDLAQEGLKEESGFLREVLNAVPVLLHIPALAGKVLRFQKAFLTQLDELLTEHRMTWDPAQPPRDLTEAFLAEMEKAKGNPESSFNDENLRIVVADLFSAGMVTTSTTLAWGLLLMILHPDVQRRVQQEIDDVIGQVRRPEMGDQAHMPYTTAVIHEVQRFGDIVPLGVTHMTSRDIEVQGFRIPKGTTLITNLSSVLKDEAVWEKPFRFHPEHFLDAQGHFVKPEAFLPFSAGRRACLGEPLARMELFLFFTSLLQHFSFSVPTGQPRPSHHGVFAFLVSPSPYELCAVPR
# Sequence of Papain (Carica papaya) (P00784 whole entry, looked up): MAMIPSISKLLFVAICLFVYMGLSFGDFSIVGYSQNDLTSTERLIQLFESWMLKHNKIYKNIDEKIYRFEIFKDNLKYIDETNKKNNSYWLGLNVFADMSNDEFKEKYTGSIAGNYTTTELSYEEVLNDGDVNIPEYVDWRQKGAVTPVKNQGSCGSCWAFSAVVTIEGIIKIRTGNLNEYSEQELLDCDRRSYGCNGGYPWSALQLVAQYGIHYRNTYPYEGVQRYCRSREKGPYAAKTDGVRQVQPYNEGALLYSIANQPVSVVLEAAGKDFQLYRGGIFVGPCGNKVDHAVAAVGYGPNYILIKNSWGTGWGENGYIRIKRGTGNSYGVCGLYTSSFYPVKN
# Sequence of Calcium and integrin-binding protein 1 (Homo sapiens) (Q99828 whole entry, looked up): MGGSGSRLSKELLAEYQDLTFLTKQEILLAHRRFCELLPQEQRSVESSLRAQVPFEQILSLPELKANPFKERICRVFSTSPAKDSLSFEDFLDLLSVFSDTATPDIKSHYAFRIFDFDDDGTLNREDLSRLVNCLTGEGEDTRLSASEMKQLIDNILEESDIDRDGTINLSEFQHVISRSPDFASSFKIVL
# Sequence of Single-stranded DNA cytosine deaminase (Homo sapiens) (Q9GZX7 whole entry, looked up): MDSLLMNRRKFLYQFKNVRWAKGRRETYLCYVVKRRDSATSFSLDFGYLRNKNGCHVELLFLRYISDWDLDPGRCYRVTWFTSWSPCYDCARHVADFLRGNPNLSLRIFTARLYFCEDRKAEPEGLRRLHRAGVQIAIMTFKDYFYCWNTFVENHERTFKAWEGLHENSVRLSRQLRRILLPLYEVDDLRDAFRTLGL
# Sequence of N-terminal Xaa-Pro-Lys N-methyltransferase 1 (Homo sapiens) (Q9BV86 whole entry, looked up): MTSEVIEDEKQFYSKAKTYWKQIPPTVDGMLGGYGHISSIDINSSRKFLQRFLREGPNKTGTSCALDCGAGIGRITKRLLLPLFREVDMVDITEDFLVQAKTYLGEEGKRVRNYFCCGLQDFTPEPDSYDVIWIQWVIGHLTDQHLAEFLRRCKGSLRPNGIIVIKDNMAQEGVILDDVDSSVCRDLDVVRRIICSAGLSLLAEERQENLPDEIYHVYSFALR
# Sequence of Rap guanine nucleotide exchange factor 3 (Homo sapiens) (O95398 whole entry, looked up): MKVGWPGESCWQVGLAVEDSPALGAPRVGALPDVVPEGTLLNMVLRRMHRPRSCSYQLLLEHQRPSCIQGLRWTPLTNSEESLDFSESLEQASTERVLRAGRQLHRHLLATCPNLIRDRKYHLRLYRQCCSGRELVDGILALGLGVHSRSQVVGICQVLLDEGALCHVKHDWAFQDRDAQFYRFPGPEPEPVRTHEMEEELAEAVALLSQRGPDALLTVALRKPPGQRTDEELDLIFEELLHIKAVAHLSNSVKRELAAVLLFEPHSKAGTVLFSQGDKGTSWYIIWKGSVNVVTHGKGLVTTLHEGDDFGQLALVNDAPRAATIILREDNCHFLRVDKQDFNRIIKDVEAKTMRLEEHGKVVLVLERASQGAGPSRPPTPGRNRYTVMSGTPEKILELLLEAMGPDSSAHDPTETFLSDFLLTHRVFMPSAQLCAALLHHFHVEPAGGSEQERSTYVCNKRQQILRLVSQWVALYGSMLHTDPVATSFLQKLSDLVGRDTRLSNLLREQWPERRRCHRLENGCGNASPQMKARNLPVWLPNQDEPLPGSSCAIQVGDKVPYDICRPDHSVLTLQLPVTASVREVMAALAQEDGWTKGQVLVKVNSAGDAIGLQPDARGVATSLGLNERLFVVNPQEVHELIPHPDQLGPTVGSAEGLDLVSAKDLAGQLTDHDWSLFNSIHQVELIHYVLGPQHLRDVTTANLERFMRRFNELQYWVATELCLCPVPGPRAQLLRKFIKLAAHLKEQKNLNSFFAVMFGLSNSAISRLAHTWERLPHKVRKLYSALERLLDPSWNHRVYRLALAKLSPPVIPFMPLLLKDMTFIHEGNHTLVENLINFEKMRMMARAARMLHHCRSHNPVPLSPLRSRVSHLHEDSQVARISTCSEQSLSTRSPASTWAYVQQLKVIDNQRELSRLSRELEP
smiles,measurement,setting,value
CO[C@H]1C[C@@H]2CC[C@@H](C)[C@@](O)(O2)C(=O)C(=O)N2CCCC[C@@H]2C(=O)O[C@H]([C@H](C)C[C@@H]2CC[C@H](OCCO)[C@H](OC)C2)CC(=O)[C@H](C)C=C(C)[C@@H](O)[C@@H](OC)C(=O)[C@H](C)C[C@H](C)C=CC=CC=C1C,Potency,[1],inactive
CS(=O)(=O)N(Cc1ccco1)CC(O)Cn1c2ccccc2c2ccccc21 (stereo unspecified),Potency,[1],inactive
O=C(CCCCCCC(=O)Nc1ccccc1)NO,outcome,[2],inactive
same,Potency,[1],inactive
same,Potency,[3],inactive
same,Potency,[4],4.9 µM (active)
same,Potency,[5],inactive
same,Potency,[6],94.4 nM (active) and 1.63 µM (active) and 662 nM (active)
same,Potency,[7],106 nM (active) and 649 nM (active) and 833 nM (active)
CO[C@H]1C[C@@H]2CC[C@@H](C)[C@@](O)(O2)C(=O)C(=O)N2CCCC[C@@H]2C(=O)O[C@H]([C@H](C)C[C@@H]2CC[C@H](OP(C)(C)=O)[C@H](OC)C2)CC(=O)[C@H](C)C=C(C)[C@@H](O)[C@@H](OC)C(=O)[C@H](C)C[C@H](C)C=CC=CC=C1C,Potency,[1],inactive
COc1cc2ncnc(Nc3ccc(F)c(Cl)c3)c2cc1OCCCN1CCOCC1,outcome,[2],inactive
same,Potency,[1],inactive
same,Potency,[8],inactive
same,Potency,[3],inactive
same,Potency,[4],4.9 µM (active)
same,Potency,[5],inactive
same,Potency,[9],7.58 µM (active)
same,Potency,[6],23.7 µM (active) and 20.6 µM (active) and inactive
same,Potency,[7],10.6 µM (active) and 11.5 µM (active)
CC1(C)CCC2=C(O1)c1ccccc1C(=O)C2=O,Potency,[10],7.08 µM (active)
same,outcome,[11],inactive
same,Potency,[1],inactive
same,Potency,[3],inactive
same,outcome,[12],inactive
same,Potency,[6],13.2 µM (active)
same,Potency,[7],9.34 µM (active)
same,outcome,[13],inactive
CCCCC1C(=O)N(c2ccccc2)N(c2ccccc2)C1=O,outcome,[14],inactive
same,Potency,[10],inactive
same,outcome,[15],inactive
same,Potency,[3],inactive
same,Potency,[16],inactive
same,Potency,[4],inactive
same,Potency,[5],8.71 µM (active)
same,outcome,[12],inactive
same,Potency,[6],inactive
same,Potency,[7],inactive
C[N+](C)(C)CC(=O)O,outcome,[2],inactive
same,outcome,[15],inactive
same,Potency,[16],inactive
same,Potency,[4],inactive
same,Potency,[5],inactive
same,Potency,[6],inactive
same,Potency,[7],inactive
CN1C[C@H]2c3ccccc3Oc3ccc(Cl)cc3[C@@H]2C1,outcome,[2],inactive
same,Potency,[1],inactive
same,Potency,[3],inactive
same,Potency,[16],11.2 µM (active)
same,Potency,[4],0.0062 µM (active)
same,Potency,[5],inactive
O=C(O)[C@H]1O[C@H](Oc2cc3oc(-c4ccccc4)cc(=O)c3c(O)c2O)[C@H](O)[C@@H](O)[C@H]1O,Potency,[1],inactive
O=C1NC(=O)C(=Cc2ccc3nccnc3c2)S1,Potency,[1],inactive
CN(C)CCC=C1c2ccccc2COc2ccc(CC(=O)O)cc21,Potency,[1],inactive
C=CCc1ccc(O)c(-c2ccc(O)c(CC=C)c2)c1,Potency,[1],inactive
O=C1NC(=O)C(=Cc2ccc(-c3ccc(F)cc3)o2)S1,Potency,[1],inactive
CCc1ccc(C=C2SC(=S)NC2=O)cc1,Potency,[17],8.91 µM (active)
same,Potency,[3],inactive
COC(=O)C1=CO[C@@H](O)[C@@H]2C(CO)=CC[C@@H]12,Potency,[1],inactive
CC(=O)OC1C(C)OC(Oc2c(-c3ccc(O)cc3)oc3cc(O)cc(O)c3c2=O)C(O)C1OC(C)=O (stereo unspecified),Potency,[1],inactive
O=C(O)C(O)Cc1ccc(O)c(O)c1 (stereo unspecified),Potency,[1],inactive
O=c1cc(-c2ccccc2)oc2cc(O)c(O)c(O)c12,Potency,[17],39.8 µM (active)
same,Potency,[3],inactive
same,Potency,[7],23.5 µM (active)
C[C@H](NC(=O)C(=O)Nc1ccccc1C(C)(C)C)C(=O)N[C@@H](CC(=O)O)C(=O)COc1c(F)c(F)cc(F)c1F,Potency,[1],inactive
CN(C)c1cc(NC(=O)CNC(C)(C)C)c(O)c2c1C[C@@H]1C[C@H]3[C@H](N(C)C)C(=O)C(C(N)=O)=C(O)[C@@]3(O)C(=O)C1=C2O,outcome,[15],inactive
same,Potency,[1],inactive
same,Potency,[16],inactive
same,Potency,[5],inactive
Cc1c(O)cccc1C(=O)N[C@@H](CSc1ccccc1)[C@H](O)CN1C[C@H]2CCCC[C@@H]2C[C@@H]1C(=O)NC(C)(C)C,Potency,[1],inactive
COc1cccc(-c2cc(=O)c3ccccc3o2)c1N,outcome,[14],inactive
same,Potency,[10],inactive
same,outcome,[15],inactive
same,outcome,[11],inactive
same,Potency,[1],inactive
same,Potency,[3],inactive
same,outcome,[12],inactive
same,Potency,[6],inactive
same,Potency,[7],inactive
O=C1c2ccccc2-[n+]2ccc3c([nH]c4ccccc43)c21,Potency,[18],20 µM (active)
same,Potency,[6],1.32 µM (active)
same,Potency,[7],1.32 µM (active)
O=c1ccn([C@@H]2O[C@H](CO)[C@H](O)[C@H]2O)c(=O)[nH]1,Potency,[18],inactive
O=C(OCC#CCSc1nnc(-c2cccc3ccccc23)o1)c1cc2ccccc2s1,Potency,[1],inactive
same,Potency,[3],inactive
CC(=O)O[C@]1(C(C)=O)CC[C@@H]2[C@@H]3C[C@H](C)C4=CC(=O)CC[C@]4(C)[C@H]3CC[C@@]21C,Potency,[1],inactive
same,Potency,[3],inactive
